Hit rate of the full screen: of about 2,400 compounds, about 580 (24%) were called active. Not all results are given here. Values without a mark were called inactive.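 The calls were made as follows: active = activity change at or above the mean plus 3 SD of buffer wells without dofetilide, per plate; inactive = the rest.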

The test deals with Potassium voltage-gated channel subfamily KQT member 2 (Rattus norvegicus) (UniProt O88943). Description: KCNQ2 potentiation in CHO cells – cell-based, FluxOR thallium flux, counter-screen for hERG block protector project, confirmation (AID 1942).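 Also: normalized value minus buffer-control mean plus three SD of buffer wells.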 As to conditions: FluxOR thallium flux fluorescence, at 10 µM, stronger effect = higher value. (The purpose of a counterscreen is to sort out artefacts and off-target activity.)
Potassium voltage-gated channel subfamily KQT member 2 (Rattus norvegicus), sequence (O88943 whole entry, looked up): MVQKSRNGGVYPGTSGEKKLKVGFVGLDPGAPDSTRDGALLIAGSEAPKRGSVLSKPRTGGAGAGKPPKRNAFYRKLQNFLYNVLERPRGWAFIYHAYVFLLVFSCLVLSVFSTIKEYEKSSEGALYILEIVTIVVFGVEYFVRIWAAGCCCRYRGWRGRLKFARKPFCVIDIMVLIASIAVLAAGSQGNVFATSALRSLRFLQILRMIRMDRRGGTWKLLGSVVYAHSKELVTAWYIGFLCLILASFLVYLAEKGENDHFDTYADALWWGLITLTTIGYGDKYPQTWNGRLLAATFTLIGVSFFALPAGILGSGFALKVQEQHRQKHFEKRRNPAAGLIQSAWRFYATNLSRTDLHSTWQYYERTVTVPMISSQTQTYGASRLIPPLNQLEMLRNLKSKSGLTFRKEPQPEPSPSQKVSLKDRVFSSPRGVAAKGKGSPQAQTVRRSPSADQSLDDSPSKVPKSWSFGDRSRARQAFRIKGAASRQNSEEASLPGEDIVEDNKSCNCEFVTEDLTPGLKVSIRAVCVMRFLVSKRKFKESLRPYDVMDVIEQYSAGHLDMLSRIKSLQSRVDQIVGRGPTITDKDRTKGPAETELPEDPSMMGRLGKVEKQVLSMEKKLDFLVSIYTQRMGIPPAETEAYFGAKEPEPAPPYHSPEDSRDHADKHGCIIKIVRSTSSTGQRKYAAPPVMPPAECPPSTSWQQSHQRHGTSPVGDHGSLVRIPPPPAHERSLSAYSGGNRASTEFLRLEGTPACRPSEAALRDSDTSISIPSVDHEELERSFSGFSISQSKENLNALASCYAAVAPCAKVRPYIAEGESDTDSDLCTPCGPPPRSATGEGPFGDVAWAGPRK
For the molecule `Cn1c(=O)c(-c2cc(=O)[nH][nH]2)c(O)c2ccccc21`, the activity change, less the hit threshold was -13.7%.
Next, `CC1=C(C)CS(=O)N(c2ccc(S(N)(=O)=O)cc2)C1` (configuration not stated): -5.8%.
Next, `Nc1cccc2c1C(=O)N(CC(=O)NC13CC4CC(CC(C4)C1)C3)C2=O`: -18.4%; `O=C(Nc1nnc(-c2ccccc2)o1)c1ccc(Cl)cc1`: -17.9%.
With `COc1cc(OC)cc(C(=O)O/N=C(\N)c2cccc(C)c2)c1`, the activity change, less the hit threshold is -9.7%.
Next, `CCOc1cccc(/C=N/NC(=O)c2ccc3c(c2)OCCO3)c1O`: -18.5%; `Cc1cc(C)cc(OCc2nnc(SCC(=O)Nc3ccccc3)o2)c1`: -16.8%; `O=C(COc1ccc2ccccc2c1)Nc1ccc(Br)cc1C(=O)O`: -9%.
For `CCOC(=O)NC(=S)Nc1ccc(C(C)(C)C)cc1Br`, the activity change, less the hit threshold was 2.1% (active).
Next, `Nc1cc(=O)[nH]c(SCC(=O)N2CCCCC2)n1`: -21.9%; `C/C(=N\NC(N)=S)c1cccnc1`: -17.7%; `O=C(COc1coc(CN2CCc3ccccc3C2)cc1=O)Nc1cccc(Cl)c1`: -26%.
Next, `CCCCc1c(O)nc(SCC(=O)N2CCOCC2)[nH]c1=O`: -9.9%.
Next, `COC(=O)c1ccccc1NC(=O)C1CCCN(S(C)(=O)=O)C1` (configuration not stated): -18.8%; `O=C(COc1ccc([N+](=O)[O-])cc1)Nc1cccnc1`: -27.2%; `Cc1nn(C)c(C(=O)NC(=S)Nc2ccccc2Br)c1Cl`: 11.8% (active).
Turning to `CCc1ccc(C(C)NC(=O)c2ccc(F)cc2)cc1` (configuration not stated), the activity change, less the hit threshold was 21.6% (active).
Next, `Cc1ccc(-c2c(=O)n(O)c3ccccc3[n+]2[O-])cc1`: 59.1% (active).
Next, `C=C(C)C1CC=C(C)/C(=N/NC(=O)CCC(=O)Nc2ccccc2Cl)C1` (configuration not stated): -11.1%.
Regarding `CCCCCCCCCCn1c2c(c(=N)c3c1CCC3)CCC2`, the activity change, less the hit threshold is 26.3% (active).
`Cc1cc(C)nc(NS(=O)(=O)c2ccc(NC(=O)Cc3ccccc3)cc2)n1`: the activity change, less the hit threshold was -11.1%.
Next, `CSc1nsc(SCC(=O)Nc2ccccc2C(=O)O)n1`: -13%; `Cc1c(Cl)c([N+](=O)[O-])nn1CC(=O)NCC(C)C`: -16.4%.
As for `COc1ccc(-c2c(C)c3ccc(OCC(C)=O)cc3oc2=O)cc1`, the activity change, less the hit threshold is -17.3%.
As for `Cc1ccc(NC(=O)c2ccc(CNS(=O)(=O)c3cccc(C(F)(F)F)c3)cc2)cc1`, the activity change, less the hit threshold was -15.6%.
`Cc1ccc(NS(=O)(=O)c2cn(C)c(=O)n(C)c2=O)c(C)c1`: the activity change, less the hit threshold is -0.5%.
Next, `c1ccc2oc(-c3ccn[nH]3)cc2c1`: -0.3%; `COC(=O)Cn1c(=O)c(=O)n(CC(=O)OC)c2ccccc21`: -18.3%; `Cc1ccc(-c2nc3ccc(Cl)cc3c(=O)n2O)cc1`: 104% (active).
Next, `O=c1c2ccccc2[nH]c(=S)n1CCC1=CCCCC1`: 18% (active); `O=C(NN1C(=O)C2C(c3ccccc3)C=CC(c3ccccc3)C2C1=O)c1cccc(Br)c1` (configuration not stated): -3.8%; `Nn1c(SCC(=O)Nc2ccc(OC(F)F)cc2)nnc1-c1ccco1`: -14.7%.
Regarding `Cc1ccc2c(c1)c1nnc(SCC(=O)Nc3ccc(N(C)C)cc3)nc1n2CC(=O)O`, the activity change, less the hit threshold is -16.6%.
For `COc1ccccc1C(=O)NNC(=S)NC(=O)c1sc2ccccc2c1Cl`, the activity change, less the hit threshold was 19.7% (active).
Next, `COc1cccc(/C=N/NC(=O)CSc2ccccc2C)c1O`: -2.9%; `COc1cc(OC)cc(-c2nc3ccccc3c(=O)n2OC(=O)c2ccc(Br)cc2)c1`: -12.9%.
Next, `COc1ccccc1C(=O)NCc1ccc2c(c1)OCO2`: -21.4%; `CCc1c(C)nc(SC)n(CC#N)c1=O`: -14.4%.
Next, `Cc1ccc(C)c(/C=C/C(=O)c2ccccc(=O)c2O)c1`: 29.3% (active).
With `CC1CC(OCC(O)C[N+]2(C)CCOCC2)CC(C)(C)C1` (configuration not stated), the activity change, less the hit threshold is -21.6%.
On to `S=c1[nH]cnc2scc(-c3ccccc3)c12`, for which the activity change, less the hit threshold was 44.9% (active).
Next, `Fc1ccc(-n2cc(-c3ccccc3)c3c(=S)nc[nH]c32)cc1`: -9.7%; `O=C(C1CC(=O)N(c2ccc3c(c2)OCCO3)C1)N1CCCC(C(F)(F)F)C1` (configuration not stated): -22.3%.
Next, `O=C(NC(C(=O)c1ccccc1)n1cnccc1=O)c1ccccc1` (configuration not stated): -8.7%; `COc1ccc(NC(=O)C(=O)NNC(=O)C(C)Oc2ccc(Cl)cc2Cl)cc1` (configuration not stated): 32.6% (active); `CC(Oc1ccc(Br)cc1)c1nc2c3ccccc3nc(=S)n2[nH]1` (configuration not stated): 14.3% (active).
With `CCCCc1c(C)[nH]c(C(=O)OCC)c1C`, the activity change, less the hit threshold was -19.3%.
Next, `S=c1[nH]c2cc(-c3ccccc3)ccc2o1`: 86.2% (active); `N/C(=N\OS(=O)(=O)c1cccc([N+](=O)[O-])c1)c1ccncc1`: 1.3% (active); `CCOC(=O)c1sc(NN=C(C(=O)OC)C(=O)OC)c(C(=O)OCC)c1C`: -9.1%.
With `COc1ccc(C(=O)NNC(=O)C(=O)Nc2ccc(C)cc2)cc1`, the activity change, less the hit threshold was 22.4% (active).
Next, `O=C(OCc1ccc([N+](=O)[O-])cc1)c1cc2ccccc2oc1=O`: -21.1%.
For `COc1ccc2nc(-n3c(O)c(C4=c5ccccc5=NC4=O)[nH]c3=S)sc2c1`, the activity change, less the hit threshold is -16.8%.
Regarding `COc1cc(Cl)cc(C(c2c(C(=O)O)[nH]c3ccccc23)c2c(C(=O)O)[nH]c3ccccc23)c1O`, the activity change, less the hit threshold was -20.1%.
For the molecule `CC(/C=C1\N=C(SCc2ccccc2Cl)SC1=O)=C\c1ccccc1`, the activity change, less the hit threshold is -10.1%.
`CCSC(=S)c1c(C)[nH]n(-c2ccccc2)c1=O`: the activity change, less the hit threshold was -4.2%.
Turning to `Cc1ccc(-c2onc3ccc(Cl)cc23)cc1`, the activity change, less the hit threshold is -16.5%.
Next, `COc1ccc(-n2nc(C(=O)NCC(=O)NCc3ccc(F)cc3)c3ccccc3c2=O)cc1OC`: -10.3%; `CC(C)CC(=O)Nc1nc(=S)ss1`: -15.9%.
Next, `CC(C)=CCCC1=CCC2C(=O)NNC(=O)C2C1` (configuration not stated): -15.8%.
`Cc1ccc(-c2cccc(C3CC=CC4C3C(=O)N(Cc3ccccc3)C4c3ccc4ccccc4c3)c2)cc1` (configuration not stated): the activity change, less the hit threshold was -15.4%.
`O=C(CCN1C(=O)/C(=C\C=C\c2ccccc2)SC1=S)Nc1cccc(C(=O)O)c1`: the activity change, less the hit threshold was -20.7%.
Next, `COc1ccc(S(=O)(=O)c2snnc2C)cc1`: -14.8%; `CC(C)NC(=S)NNc1nc2ccccc2s1`: -19.4%.
In the case of `C/C(=C\C(=O)c1ccccc1)NNC(=O)c1ccc(Cl)cc1`, the activity change, less the hit threshold is -3.2%.
Next, `CCOc1cc(-n2ncc(C#N)c2N)nc(SC)n1`: -21.7%; `CCNC(=O)C/C(C)=N/NC(=O)C(=O)Nc1ccc(CC)cc1`: 4.9% (active); `CCCCCCCC/C=C\CCCCCCCC(=O)O`: -1%.
Next, `Cc1cc(N2CCN(C)CC2)nc(N2CCOCC2)n1`: -10%; `O=c1[nH]c(SCc2cccc(Cl)c2)nc2ccccc12`: -14.1%; `O=C(O)c1ccccc1NC(=O)C1CCN(S(=O)(=O)c2cccc3nsnc23)CC1`: -7%.
Next, `Cc1ccccc1C(=O)NC(=S)Nc1sc2c(c1C#N)CCC(C)C2` (configuration not stated): -29%; `CC(C)COn1c(=S)[nH]c2ccccc2c1=O`: 11.1% (active); `O=C(NNC(=S)Nc1ccccc1)c1cccc(S(=O)(=O)N2CCOCC2)c1`: -7.9%.
For the molecule `Cc1ccc(NC(=O)c2ccc(NC3=NC4CS(=O)(=O)CC4S3)cc2)cc1` (configuration not stated), the activity change, less the hit threshold was -20.8%.
Next, `CCOC(=O)C1CCN(S(=O)(=O)c2cccc3nonc23)CC1`: -11.1%; `Cc1ccc(C)c(Cn2c(O)c(N=NC(=S)Nc3ccccc3F)c3ccccc32)c1`: -11.3%.
Next, `Oc1c(Cl)cc(Cl)cc1/C=N/c1nccs1`: 32.3% (active).
Next, `CCC(=O)N1CCCc2ccccc21`: -20.5%.
Consider `COC(=O)c1sc(NC(=S)NC(=O)c2ccccc2C)nc1C`, for which the activity change, less the hit threshold was 26.5% (active).
On to `O=C(NNC(=O)c1ccc(Cl)cc1Cl)c1cnccn1`, for which the activity change, less the hit threshold was -19.5%.
Next, `CS(=O)(=O)N(CCc1ccccc1)CC(=O)N1CCN(c2ccc(F)cc2)CC1`: -26.1%; `CCOc1ccc(-c2c(=O)n(O)c3ccccc3[n+]2[O-])cc1`: 52% (active).
In the case of `Cc1ccc(-n2ccc(=O)c(C(=O)Nc3ccc(S(=O)(=O)Nc4nccs4)cc3)n2)cc1`, the activity change, less the hit threshold is -13.6%.
Next, `Cc1ccc2c(c1)N(CCC(=O)NCc1cccnc1)C(=O)CO2`: -10.8%; `CC(C)Cn1c(=S)[nH]c2cc(Cl)ccc21`: 6.5% (active); `Cc1cccc(NC(=O)CCNC(=O)c2ccco2)c1C`: -12.3%.
In the case of `O=C(COc1ccccc1)NC(=S)N1CCc2ccccc21`, the activity change, less the hit threshold was 2.7% (active).
Next, `Cn1c(=O)c2c(nc(Cl)n2CC(=O)N2CCCCC2)n(C)c1=O`: -22.7%.
Regarding `CCOC(=O)c1c(NS(C)(=O)=O)sc2c1CCC(C)C2` (configuration not stated), the activity change, less the hit threshold was 26.3% (active).
Next, `COc1ccc(/C=N/NC(=O)C(=O)N2CCCC2)cc1`: -5%; `CCCCn1nnc(NC(=O)c2ccc(-c3cccc([N+](=O)[O-])c3)o2)n1`: -21.1%; `S=c1[nH]nc(-c2n[nH]c3c2CCC3)n1/N=C/C=C/c1ccccc1`: -26.2%.
Next, `O=C(c1ccccc1)N1CCc2ccccc21`: -14.8%.
Next, `Cn1c(=O)c2c(ncn2CC(=O)OCc2ccccc2)n(C)c1=O`: -14.2%.
In the case of `COC(=O)c1sccc1NC(=S)N1CC(C)CC(C)C1` (configuration not stated), the activity change, less the hit threshold was -25%.
Next, `CC(C)(C)NC(=O)C(=O)NNC(=O)c1ccc(C(C)(C)C)cc1`: 27.1% (active).
Next, `O=C(Nc1ccc(Cl)c(-c2nc3ccccc3[nH]2)c1)c1cccnc1`: -40.7%.
Next, `Cc1cccc(/C=N/Nc2ccc3ccccc3n2)c1`: -14.1%.
For `CC(=O)Nc1nc2c(F)cccc2s1`, the activity change, less the hit threshold was -18.4%.
Next, `COc1cc(OC)cc(C(=O)NNC(=O)C(=O)Nc2cc(OC)c(Cl)cc2OC)c1`: 49.6% (active).
Next, `CCC1Nc2ncnc(N3CCOCC3)c2N(Cc2ccc(C)cc2)C1=O` (configuration not stated): -18.9%.

Values taken from PubChem BioAssay AID1942 (Johns Hopkins Ion Channel Center, 2009).
